# Results: the supplement of paper PMC9262897, “Low-cost anti-mycobacterial drug discovery using engineered E. coli” (Nature Communications, 2022)
# Where a name gives a salt, the structure may show the parent alone. ± gives the standard deviation of the averaged measurements.
# Test system: E. coli TESEC Alr+ wild-type control
# Assay: growth (OD600 after 10 h); higher = more growth (less inhibition)
# Conditions: compound 0.1 mM; raw OD600 reference: median of DMSO wells 0.241, cell-free background 0.041
# Procedure: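 TESEC Mtb Alr E. coli, or the Alr+ wild-type control, in 384-well plates with Prestwick library compounds at 0.1 mM and 1% DMSO, across arabinose induction levels of 1E3 to 1E7 nM. Growth is read as OD600 after 10 h at 37 °C in triplicate biological replicates.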
row,SMILES,growth
1,COc1ncnc(NS(=O)(=O)c2ccc(N)cc2)c1OC [Sulfadoxine],0.2282 ± 0.0012
2,c1ccc(C2CN3CCSC3=N2)cc1 (stereo not given) [Tetramisole hydrochloride],0.244 ± 0.003
3,CCCC1O[C@@H]2C[C@H]3[C@@H]4CCC5=CC(=O)C=C[C@]5(C)[C@H]4[C@@H](O)C[C@]3(C)[C@]2(C(=O)CO)O1 (stereo not given in full) [Budesonide],0.1456 ± 0.0011
4,COc1cc2ncnc(Nc3ccc(F)c(Cl)c3)c2cc1OCCCN1CCOCC1 [Gefitinib],0.206 ± 0.013
5,"C[C@H]1C[C@@H]2[C@H]([C@@H](O)C[C@@]3(C)[C@H]2CC[C@]3(O)C(=O)CO)[C@@]2(C)C=CC(=O)C=C12 [Methylprednisolone, 6-alpha]",0.202 ± 0.0042
6,C[C@@H](O)[C@H]1C(=O)N2C(C(=O)O)=C(SCCNC=N)C[C@H]12 [Imipenem],0.216 ± 0.0037
7,CC(=O)Oc1ccccc1C(=O)Nc1ncc([N+](=O)[O-])s1 [Nitazoxanide],0.0514 ± 0.01
8,CC[C@H](C)[C@H](N)C1=N[C@H](C(=O)N[C@@H](CC(C)C)C(=O)N[C@H](CCC(=O)O)C(=O)N[C@H](C(=O)N[C@H]2CCCCNC(=O)[C@H](CC(N)=O)NC(=O)[C@@H](CC(=O)O)NC(=O)[C@H](Cc3cnc[nH]3)NC(=O)[C@@H](Cc3ccccc3)NC(=O)[C@H]([C@@H](C)CC)NC(=O)[C@@H](CCCN)NC2=O)[C@@H](C)CC)CS1 [Bacitracin],0.306 ± 0.0084
9,c1ccc([C@H]2CN3CCSC3=N2)cc1 [Levamisole hydrochloride],0.253 ± 0.0028
10,"CN(Cc1cnc2nc(N)nc(N)c2n1)c1ccc(C(=O)N[C@@H](CCC(=O)O)C(=O)O)cc1 (racemic) [Amethopterin (R,S)]",0.213 ± 0.01
11,CCOC(=O)C1=C[C@]2(CC)CCCN3CCc4c(n1c1ccccc41)[C@@H]32 [Vinpocetine],0.216 ± 0.0075
12,COc1ccccc1O [Guaiacol],0.255 ± 0.0046
13,CC(=O)Oc1ccccc1C(=O)O [Acetylsalicylic acid],0.242 ± 0.003
14,C[C@]12CC[C@@H]3c4ccc(O)cc4C[C@@H](CCCCCCCCC[S+]([O-])CCCC(F)(F)C(F)(F)F)[C@H]3[C@@H]1CC[C@@H]2O (stereo not given in full) [Fulvestrant],0.265 ± 0.015
15,CC(=O)O[C@H]1C[C@@H]2CC[C@@H]3[C@H](CC[C@@]4(C)[C@H]3C[C@H]([N+]3(C)CCCCC3)[C@@H]4OC(C)=O)[C@@]2(C)C[C@@H]1N1CCCCC1 [Vecuronium bromide],0.0818 ± 0.00093
16,NS(=O)(=O)c1cc(C2(O)NC(=O)c3ccccc32)ccc1Cl (stereo not given) [Chlorthalidone],0.223 ± 0.0025
17,CC[C@H]1OC(=O)[C@H](C)[C@@H](O[C@H]2C[C@@](C)(OC)[C@@H](O)[C@H](C)O2)[C@H](C)[C@@H](O[C@@H]2O[C@H](C)C[C@H](N(C)C)[C@H]2O)[C@](C)(O)C[C@@H](C)CN(C)[C@H](C)[C@@H](O)[C@]1(C)O [Azithromycin],0.04107 ± 0.00015
18,CC(=O)N(CC(O)CN(C(C)=O)c1c(I)c(C(=O)NCC(O)CO)c(I)c(C(=O)NCC(O)CO)c1I)c1c(I)c(C(=O)NCC(O)CO)c(I)c(C(=O)NCC(O)CO)c1I (stereo not given) [Iodixanol],0.235 ± 0.0081
19,CN1CCN2c3ccccc3Cc3ccccc3C2C1 (stereo not given) [Mianserine hydrochloride],0.179 ± 0.0089
20,Clc1ccc2nsnc2c1NC1=NCCN1 [Tizanidine HCl],0.245 ± 0.011

row,SMILES,growth
1,CC(=O)[C@H]1CC[C@H]2[C@@H]3CCC4=CC(=O)CC[C@]4(C)[C@H]3CC[C@]12C [Progesterone],0.139 ± 0.0043
2,C#Cc1cccc(Nc2ncnc3cc(OCCOC)c(OCCOC)cc23)c1 [Erlotinib],0.193 ± 0.0065
3,Nc1cc(-c2ccncc2)c[nH]c1=O [Amrinone],0.237 ± 0.0081
4,COc1cc2nc(N3CCN(C(=O)C4COc5ccccc5O4)CC3)nc(N)c2cc1OC (stereo not given) [Doxazosin mesylate],0.054 ± 0.0033
5,CN1CCN(CCCN2c3ccccc3Sc3ccc(S(=O)(=O)N(C)C)cc32)CC1 [Thioproperazine dimesylate],0.181 ± 0.0045
6,O=c1[nH]c(=O)n([C@H]2C[C@H](O)[C@@H](CO)O2)cc1C(F)(F)F [Trifluridine],0.194 ± 0.02
7,COc1ccc2cc(CCC(C)=O)ccc2c1 [Nabumetone],0.168 ± 0.0082
8,CCN(CC)CCNC(=O)c1cc(Br)c(N)cc1OC [Bromopride],0.243 ± 0.025
9,"O=C1C(O)=C(O)C(=O)C(O)=C1O [Tetrahydroxy-1,4-quinone hydrate]",0.231 ± 0.0052
10,CC(=O)N(O)CCCCCNC(=O)CCC(=O)N(O)CCCCCNC(=O)CCC(=O)N(O)CCCCCN [Deferoxamine mesylate],0.0549 ± 0.00064
11,O=c1cc(-c2ccc(O)c(O)c2)oc2cc(O)cc(O)c12 [Luteolin],0.05467 ± 0.00021
12,Nc1nc(=O)c2nc(CNc3ccc(C(=O)N[C@@H](CCC(=O)O)C(=O)O)cc3)cnc2[nH]1 [Folic acid],0.25 ± 0.0064
13,O=C(O)CNC(=O)C(CS)Cc1ccccc1 (stereo not given) [Thiorphan],0.26 ± 0.0069
14,CC1(C)S[C@@H]2[C@H](NC(=O)[C@H](NC(=O)N3CCNC3=O)c3ccccc3)C(=O)N2[C@H]1C(=O)O [Azlocillin sodium salt],0.238 ± 0.0043
15,Clc1cnccn1 [2-Chloropyrazine],0.241 ± 0.011
16,O=C(C1CCCCC1)N1CC(=O)N2CCc3ccccc3C2C1 (stereo not given) [Praziquantel],0.207 ± 0.0042
17,C#C[C@]1(O)CC[C@H]2[C@@H]3CCC4=CC(=O)CC[C@@H]4[C@H]3CC[C@@]21CC [Norgestrel-(-)-D],0.225 ± 0.017
18,CCCCOc1ccc(C(=O)CCN2CCCCC2)cc1 [Dyclonine hydrochloride],0.208 ± 0.004
19,CC1CCc2c(N3CCC(O)CC3)c(F)cc3c(=O)c(C(=O)O)cn1c23 (stereo not given) [Nadifloxacin],0.04253 ± 5.8e-05
20,OC(c1cc(C(F)(F)F)nc2c(C(F)(F)F)cccc12)C1CCCCN1 (stereo not given) [Mefloquine hydrochloride],0.0408 ± 0.00093
